These results are taken from PubChem BioAssay AID504466 (National Center for Advancing Translational Sciences (NCATS), 2011).

About 4,200 (1.3%) of roughly 330,000 compounds were called active. About 6% were inconclusive and are not listed. Shown is part of a subset that was picked to be rich in actives. Unmarked numbers belong to inactive results. Calls follow the shape of the dose curve; as a rule, active = well fitted activation curve with a large enough effect; inconclusive = small, poorly fitted or top-dose-only effect; inactive = no such curve, though single readings can be large or run the other way.
Potency is read from the fitted curve at half-maximal effect.

The assay can be described thus: qHTS screen for small molecules that induce genotoxicity in human embryonic kidney (HEK293T) cells expressing luciferase-tagged ELG1. Also: nearly all actives have a fitted effect of over 60% in size. As to activity change, positive = activation: % of control where 0% means no effect. Particulars: HEK293T ELG1-luciferase reporter, luminescence, 16 h; series mostly up to 46 µM; activity change, positive = activation: at the top concentration. The text has this: NIH Molecular Libraries Probe Production Network [MLPCN] NIH Chemical Genomics Center [NCGC] MLPCN Grant: 1 R03 MH092164-01 Assay Provider: Kyungjae Myung, NHGRI, NIH Keywords: MLPCN, qHTS, NCGC, genotoxicity, cancer Assay Overview: Cancer cells divide rapidly compared to normal cells in the body. During cell division, cancer cells need to duplicate their genome by DNA replication. The failure of genome duplication leads to cancer cells' death. Therefore, inhibitors of DNA replication could specifically kill cancer cells. Based on this concept, many chemotherapeutic agents were developed and have been used to treat cancer patients. However, there are a limited number of agents available in the clinical setting, and some of those that do exist have low efficacy and severe side effects. Therefore, if we can find the compounds that effectively block DNA replication either by directly damaging DNA or by inhibiting other cellular mechanisms, the options for cancer treatment will be broadened. With this in mind, we developed a quantitative high-throughput ELG1-luciferase reporter gene assay. Since the level of human ELG1 protein is enhanced in response to genetic stresses, increases in luciferase activity can be used to identify compounds that cause genetic stress.
Assay Protocol Summary: For genotoxicity screening, 2,000 cells in 5 uL/well were dispensed into white, solid-bottom 1536-well plates using a solenoid-based dispenser. Following transfer of 23 nL compound or DMSO vehicle by a pin tool, the plates were incubated 16 hr at 37 °C and 5% CO2. 5 ul ONE-Glo (Promega) was then added to each plate and following a 30 min incubation at room temperature, luciferase activity was quantified on a ViewLux CCD-based plate reader.
In general terms: Quantitative high-throughput screening tests each substance at several concentrations.
For `O=C(NNS(=O)(=O)c1c(F)cc(F)c(Cl)c1F)C12CC3CC(CC(C3)C1)C2`, the “activity change, positive = activation” value is -0.967%.

As for `Cc1ccc(C(=O)Nc2ccccc2-c2ccccc2)cc1S(=O)(=O)Nc1ccccc1`, the “activity change, positive = activation” value is -9.23%.

With `CCN(CC(=O)NCc1ccc(F)cc1)S(=O)(=O)c1ccc(Cl)s1`, the “activity change, positive = activation” value is -3.18%.

As to `Cn1c(=O)n(C)c2cc(C(=O)Nc3ccc4c(c3)OCO4)ccc21`, the Potency was 8.2 µM (active).

As for `CN(C)c1nc(=Nc2cccc(Cl)c2)ss1`, the “activity change, positive = activation” value was 2.77%.

For the molecule `CCCCNC(=O)C(C)N(CCN(C)C)C(=O)CCCCCN1C(=O)NC(c2ccc(Cl)cc2)C(C(=O)OCc2ccccc2)=C1C` (stereo not given), the “activity change, positive = activation” value was -3.93%.

Turning to `O=C(COC(=O)c1ccccc1C(=O)c1ccccc1)c1ccco1`, the “activity change, positive = activation” value was -0.249%.

Turning to `CC(Sc1ncnc2c1cnn2-c1ccccc1)C(=O)Nc1ccc(N2CCOCC2)cc1` (stereo not given), the “activity change, positive = activation” value is 4.63%.

Turning to `CCN(CC)C(=O)[C@H]1C[C@H](CC(=O)NCC23CC4CC(CC(C4)C2)C3)C(=O)N2CCc3c([nH]c4cc(CCC(=O)N(C)C)ccc34)[C@]12C`, the “activity change, positive = activation” value was -0.656%.

Regarding `O=C(CC1SC(N2CCOCC2)=NC1=O)Nc1ccccc1F` (stereo not given), the “activity change, positive = activation” value is 3.27%.

For the molecule `COc1cc(NC(=O)COC(=O)c2cc(S(=O)(=O)N3CCOCC3)ccc2F)cc(OC)c1`, the “activity change, positive = activation” value was 1.61%.

As to `Cc1cccc(C)c1Nc1nnc(SCC(=O)NCCCN2CCCC2=O)s1`, the “activity change, positive = activation” value is -2.8%.

`S=c1[nH]c(-c2cccs2)cn1-c1ccccc1`: the “activity change, positive = activation” value is 13%.

For the molecule `CCOc1cccc(/C=C/c2ccc3ccccc3n2)c1OC(C)=O`, the Potency was 0.366 µM (active).

As for `Nc1ccc(-c2nnc(-c3ccccc3)o2)cc1`, the Potency is 16.4 µM (active).

Turning to `COc1ccc(Br)cc1CN(C)C(=O)C1CC(=O)N(C2CCCC2)C1` (stereo not given), the “activity change, positive = activation” value was -1.91%.

`O=C(Nc1nnc(-c2ccccc2)o1)c1cccc(S(=O)(=O)N2CCOCC2)c1`: the “activity change, positive = activation” value is -10.2%.

On to `CCCCCCOc1ccc(OC(=O)c2cccnc2)cc1`, for which the “activity change, positive = activation” value was 3.9%.

Take `COc1ccc(S(=O)(=O)N2CCN(c3cnccn3)CC2)cc1`: the “activity change, positive = activation” value was 1.44%.

Turning to `COc1ccc(-c2noc(-c3ccc(C)cc3)n2)cc1`, the Potency was 3.66 µM (active).

In the case of `CN(Cc1ccc(CNC[C@H]2O[C@@H](n3cnc4c(N)ncnc43)[C@H](O)[C@@H]2O)o1)S(C)(=O)=O`, the “activity change, positive = activation” value was 0.515%.

`Cc1ccc2nc(N3CCN(C(=O)c4ccco4)CC3)sc2c1`: the “activity change, positive = activation” value is 11.9%.

In the case of `CC1(c2ccccc2)NC(=O)N(CC(=O)N2CC(=O)Nc3ccccc32)C1=O` (stereo not given), the “activity change, positive = activation” value was 0.668%.

Regarding `O=C(Cn1cnc2ccccc2c1=O)NNC(=O)c1ccccc1F`, the “activity change, positive = activation” value is 0.474%.

In the case of `Cc1ccc(NS(=O)(=O)c2ccc(C(C)C)cc2)cc1S(=O)(=O)N1CCOCC1`, the “activity change, positive = activation” value was -5.95%.

On to `Cc1ccsc1C(=O)OCC(=O)NCCc1ccccc1`, for which the “activity change, positive = activation” value was 10.7%.

Regarding `COc1cc2c(-c3ccc4c(c3)OCO4)c(-c3ccsc3)oc(=O)c2cc1OC`, the “activity change, positive = activation” value is 0.908%.

For `CC(C)(C)OC(=O)C[C@@H]1C/C=C\C[C@@H](CC(=O)NCCO)C(=O)N[C@H](Cc2c[nH]c3ccccc23)COC1=O`, the “activity change, positive = activation” value is 0.381%.

`Cc1ccc(NC(=O)NC(=O)CSc2nnc(-c3ccc(OC(F)F)cc3)n2N)c(C)c1`: the “activity change, positive = activation” value was 3.7%.

Turning to `Cc1ccc(-c2nc(-c3ccncc3)no2)c(C)c1`, the Potency was 20.6 µM (active).

For `O=C(Oc1ccc(-c2nc(-c3ccccn3)no2)cc1)c1ccccc1`, the Potency is 0.517 µM (active).

Turning to `CC(C)N(C(=O)[C@H]1C[C@H](CC(=O)NC(C)(C)C)C(=O)N2CCc3c([nH]c4ccc(Cl)cc34)[C@]12C)C(C)C`, the “activity change, positive = activation” value was -3.2%.

Take `Cc1ccc(NC(=O)Cn2cnc3c(OCc4ccccc4)ncnc32)cc1C`: the “activity change, positive = activation” value was 3.02%.

With `c1ccc2[nH]c(-c3nc4ccccc4[nH]3)nc2c1`, the Potency was 1.03 µM (active).

As to `O=C(NCc1ccco1)c1nn2cccnc2c1Cl`, the “activity change, positive = activation” value is 8.92%.

As to `CC(=O)Nc1ccc(S(=O)(=O)NCCC(=O)N2CCN(c3ccccc3Cl)CC2)cc1`, the “activity change, positive = activation” value was -2.27%.

Regarding `COc1ccc(C(=O)Nc2cc(S(=O)(=O)N3CCCC3)ccc2Cl)cc1`, the “activity change, positive = activation” value is -0.914%.

With `Cc1cccc(-n2ncc3c(N4CCc5ccccc54)ncnc32)c1`, the Potency was 2.59 µM (active).

Take `O=C(COC(=O)c1n[nH]c2ccccc12)NCc1ccccc1`: the “activity change, positive = activation” value is 7.07%.

For the molecule `CN(C(=O)CSc1cccc[n+]1[O-])C1CCCCC1`, the “activity change, positive = activation” value was 2.05%.

For the molecule `Oc1ccc(N=Cc2sc3ccccc3c2Cl)cc1`, the “activity change, positive = activation” value was -1.68%.

In the case of `COc1ccc(Cl)cc1NC(=O)COC(=O)c1ccc(Br)o1`, the “activity change, positive = activation” value is 1.48%.

Take `O=C(Nc1ccon1)c1cccc(Cl)c1`: the “activity change, positive = activation” value is 0.203%.

For the molecule `C[C@@H]1C(c2ccc(F)cc2)=NN(c2ccc(Br)cc2)[C@H]1C(=O)N1CCOC1=O`, the “activity change, positive = activation” value was 2.71%.

Consider `CC(C)C(=O)Nc1ccc2c(c1)oc1ccccc12`, for which the Potency was 4.11 µM (active).

Consider `Cc1cc(NC(=O)CSCC(=O)NC(C)c2ccccc2)no1` (stereo not given), for which the “activity change, positive = activation” value is 1.08%.

For `Cc1cc(C)c2nc(NC(=O)C3CCCO3)sc2c1` (stereo not given), the Potency is 3.55 µM (active).

Take `COc1ccc(CCNC(=O)COC(=O)Cc2ccccc2F)cc1`: the “activity change, positive = activation” value is 2.3%.

`CC[C@@]1(C(=O)OC)N[C@H](CN(C)C(C)=O)[C@@H]2C(=O)N(C)C(=O)[C@@H]21`: the “activity change, positive = activation” value was 1.22%.

Consider `Cc1ccc(C)c(S(=O)(=O)N2CCN(c3ncnc4sccc34)CC2)c1`, for which the “activity change, positive = activation” value is -12.2%.
